The whole screen tested about 48,000 compounds, of which about 13,000 (27%) showed an effect of 50% or more. The list shows a part of the results.
test system: Wolbachia pipientis; assay: Anti-Wolbachia Cell-Based Screen; format: functional; set-up: scale not given: in the data most compounds retested in dose-response had high values; settings: 5 µM

SMILES | Percent Effect [%]
O=C(c1ccsc1)N1CCc2c(nc(-c3ccncc3)[nH]c2=O)C1 | -0.2016
Cc1c(C(=O)N2CCC(N3CCCCC3)CC2)n(C)c2ccc(Cl)cc12 | 0.1052
CC(C)Cc1cc(NC(=O)c2ccccc2)n(C)n1 | 80.95
CC(NC1(CNS(=O)(=O)N(C)C)CCCC1)c1ccccc1 (stereo unspecified) | -3.44
CC(Cn1cccn1)NC(=O)NCc1ccc(C(N)=O)cc1 (stereo unspecified) | 167.3
O=C(OCCNc1ncccn1)c1ccc(Cl)s1 | -0.7929
O=C(c1ccc(SC(F)F)cc1)N1CCOCC1c1ncon1 (stereo unspecified) | 2.35
CC(C)c1nc2c(n1C)CCN(CC(=O)Nc1nccs1)C2 | -1.818
CCN(C)C[C@@H]1CN(C(=O)c2cc(C(F)(F)F)n[nH]2)C[C@@H]1CO | 95.2
O=c1ccc2c([nH]1)CCN(S(=O)(=O)c1ccc3c(c1)OCCO3)C2 | 2.836
CN(C)c1ccc2c(c1)CN(C(=O)c1c[nH]cn1)C2c1cnco1 (stereo unspecified) | 3.646
CC(=O)N1CCC(c2n[nH]c3nccnc23)CC1 | 120.8
Cc1ccc(S(=O)(=O)NC2CNC(=O)C2)cc1C (stereo unspecified) | -5.685
Cc1cc(CNc2ccnn2C)ccc1-n1cncn1 | 1.687
CC(C)OCCN1CCC(Nc2ncc(Br)cn2)CC1 | 82.04
N#Cc1cc2c(=O)n(CC(O)c3cccc(O)c3)ccc2[nH]c1=O (stereo unspecified) | -10.2
CC(=O)N1CC2(CCN(C(=O)c3ccoc3)C2)C1 | -7.067
CN(C)[C@@H]1CN(Cc2ccccn2)C[C@H]1c1cn(C)c2ccccc12.Cl | 130.6
CCC(C)N(Cc1ccncc1)C(=O)CCSC (stereo unspecified) | -18.32
Cc1nn(CC(C)C)c(N(C)C)c1CNCCCNS(C)(=O)=O | 11.35
O=C(NCCCn1ccnc1)c1cccnc1OCC(F)(F)F | 88.67
CCc1ccc(CN2CCN(C(=O)C(C)C)[C@@H]3CS(=O)(=O)C[C@@H]32)cc1 | -2.722
CN(C)C(=O)COC1COC2(CCN(c3ncccn3)CC2)C1 (stereo unspecified) | 5.74
Cc1ccccc1N1CCN(c2cc(N(C)C)ncn2)C(C)C1 (stereo unspecified) | 2.423
CN(Cc1ccc(CCC(C)(C)O)cc1)Cc1cccnc1 | -22.62
NC(=O)COc1ccc(C2NC(=O)CN2Cc2ccc(Br)cc2)cc1 (stereo unspecified) | 110.3

SMILES | Percent Effect [%]
CN1C[C@@H](n2cnc(-c3ccccc3)c2-c2ccccn2)C[C@H]1C(=O)O | -24.01
CN1CCO[C@@H]2CN(S(=O)(=O)c3ccccc3)C[C@@H]2C1.O=C(O)C(F)(F)F | 98.27
OC1(CNCc2ccc(F)c(C(F)(F)F)c2)CCOC1 (stereo unspecified) | -11.97
COc1ccc(CNC(C)c2cn[nH]c2C)cc1 (stereo unspecified) | 2.524
CN(C)C(=O)COCC1CN(Cc2ccoc2)Cc2ncn(C)c21.O=C(O)C(F)(F)F.O=C(O)C(F)(F)F (stereo unspecified) | 111.6
Cc1cc(C)nc(N2CC[C@@]3(O)CCN(S(=O)(=O)N(C)C)C[C@H]3C2)n1 | -0.4533
CCSc1ccc(NC(=O)NC(C)c2c(C)nn(C)c2C)cn1 (stereo unspecified) | -34.73
CN(C)C(=O)CCC[S+]([O-])Cc1cc(Cl)ccc1Cl (stereo unspecified) | 0.1259
Cc1nc2cc(C3CCN(Cc4cccc(F)c4F)C3)nn2c(O)c1C.O=C(O)CC(O)(CC(=O)O)C(=O)O (stereo unspecified) | -10.9
CN1CC(c2ccccc2)CC12CCN(C(=O)c1ccc(Cl)cc1)CC2 (stereo unspecified) | -14.14
CCn1nc(C)c(CCNC(=O)C2CCCN(CC(N)=O)C2)c1C (stereo unspecified) | -1.587
Cc1occc1C(=O)NCCOc1ccc(C(F)(F)F)cn1 | -9.163
CCCc1noc(CNC2CCCN(Cc3noc(C4CC4)n3)C2)n1 (stereo unspecified) | 116.1
Cc1nc2cc(O)nn2c(C)c1CCC(=O)NCCc1ccccc1 | 85.91
CC(C)c1cc(C(=O)N(C)Cc2cccc3ncccc23)n(C)n1 | -7.2
CCn1ccnc1CN(C)c1cc(OC)ncn1 | 2.5
COCc1nc(N(C)C)ncc1C(=O)NC(C)C | 11.32
CC(C)Oc1cccc(CNC(Cc2ccsc2)c2nccs2)c1.Cl (stereo unspecified) | 94.44
COCC(=O)N1CCC2(CC1)CC(OC)c1ccc(F)cc12 (stereo unspecified) | -1.265
O=C(C[C@@H]1COC[C@H]2CN(Cc3ccsc3)C[C@@H]12)N1CCCC1 | -43.11
Cc1cccc2[nH]c(C3CCN(C(=O)c4c[nH]c(=O)[nH]c4=O)CC3)nc12 | -6.416
Cn1ccnc1CN1CCC2(CC(=O)N(c3ccsc3)C2)C1.O=C(O)C(F)(F)F (stereo unspecified) | 6.522
N#Cc1c(C2CC2)cc(-c2ccc(O)cc2)nc1N | -0.3878
CN(Cc1ccco1)C(=O)C1CSCN1C(=O)c1cccnc1 (stereo unspecified) | 0.06211
CC(C)OCc1nn(C)c2c1CN(Cc1cccs1)CC2.O=CO | 90.1

From ChEMBL document CHEMBL3988442, “University of Dundee, Small-Polar-MMV Screening Library” (2021)
